Compounds with a hit are over-represented: about 3.5% of the library has one in this group of screens.
TEAD-YAP inh – TEAD-YAP interaction inhibition, primary screen, TEAD-YAP interaction inhibitor project, luminescence, HEK-TIYL cells. 640,000 tested, 1.4% active. TEAD-Gal4/YAP UAS-luciferase luminescence. inhibition, % at 9.12 µM; in the data active = inhibition above about 32%
GPR151 ag – activators of human GPR151, primary screen, cell-based, PathHunter beta-arrestin, luminescence. 650,000 tested, 1% active. activation, % at 11.2 µM. G-protein coupled receptor 151 (Homo sapiens), Q8TDV0. AID 1508602, 2020. PathHunter beta-arrestin GPR151 cells; in the data active = activation above about 4.9%
FBW7 act – FBW7 E3 ligase activators, primary screen, biochemical, AlphaScreen, human; F-box/WD repeat-containing protein 7 (Homo sapiens), Q969H0; normalized activity (activation), % at 26.1 µM; AlphaScreen FBW7–phospho-cyclin E peptide binding, activator screen; 650,000 tested, 0.13% active; in the data active = normalized activity above about 1.9%;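 also: purified mutant Fbw7 with reduced substrate affinity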
MITF primary – MITF inhibitors, primary screen, biochemical, AlphaScreen, human; Microphthalmia-associated transcription factor (Homo sapiens), O75030; AlphaScreen MITF homodimerization, bead proximity signal; inhibition, % at 2.6 µM; 650,000 tested, 0.91% active; in the data active = inhibition above about 50%
Target sequence (O75030 whole entry, looked up): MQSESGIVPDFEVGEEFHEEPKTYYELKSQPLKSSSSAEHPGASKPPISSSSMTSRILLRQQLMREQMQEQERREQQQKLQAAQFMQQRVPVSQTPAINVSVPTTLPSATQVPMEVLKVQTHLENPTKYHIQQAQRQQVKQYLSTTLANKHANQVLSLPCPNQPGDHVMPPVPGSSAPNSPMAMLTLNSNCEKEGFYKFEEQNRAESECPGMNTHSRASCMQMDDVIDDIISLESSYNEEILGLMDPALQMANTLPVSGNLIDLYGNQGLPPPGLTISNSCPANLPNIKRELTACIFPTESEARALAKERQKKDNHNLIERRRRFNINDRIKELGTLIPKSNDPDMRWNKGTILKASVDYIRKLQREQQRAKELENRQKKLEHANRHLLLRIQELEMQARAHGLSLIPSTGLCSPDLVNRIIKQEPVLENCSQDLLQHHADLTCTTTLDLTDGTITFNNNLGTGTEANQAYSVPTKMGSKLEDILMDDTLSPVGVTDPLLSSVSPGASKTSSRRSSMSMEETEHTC
MITF inh conf – MITF inhibitors, retest of hits, confirmation, biochemical, AlphaScreen, triplicate; shares compounds with MITF primary; AlphaScreen MITF homodimerization, biotin/His-MITF beads; inhibition, % at 2.6 µM; 4,700 tested, 16% active;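 active = inhibition above a cutoff derived from the DMSO control wells, cut at about 28% in these data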;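 also: inhibitors lower the bead chemiluminescence by keeping MITF from dimerizing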
AS interf ctr – AlphaScreen optical interference compounds, counter-screen for MITF inhibitor project, biochemical, triplicate | shares compounds with MITF primary | LysRS AlphaScreen counterscreen, signal interference | inhibition, % at 2.6 µM | 4,700 tested, 7.6% active | AID 1259376, 2018;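 active = inhibition above a cutoff derived from the DMSO control wells, cut at about 30% in these data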
Hits are given with their value.

Screening Cc1cc(=O)c(OCc2ccccc2F)cn1CC(=O)N1CCOCC1 returned TEAD-YAP inh inactive, GPR151 ag inactive, FBW7 act inactive and MITF primary inactive.
CCOc1ccccc1NC(=O)c1ccccc1NS(C)(=O)=O was read as TEAD-YAP inh inactive, GPR151 ag inactive, FBW7 act inactive and MITF primary inactive.
`COc1ccccc1NC(=O)CN(C)S(=O)(=O)c1ccccc1` gave TEAD-YAP inh inactive, GPR151 ag inactive, FBW7 act inactive and MITF primary inactive.
COc1cccc(-c2nnc(SCc3nc(N)nc(Nc4ccccc4C)n3)n2C)c1 was read as TEAD-YAP inh inactive, GPR151 ag inactive, FBW7 act inactive and MITF primary inactive.
Screening COc1ccc(-c2[nH]nc3nc(-c4cc(OC)c(O)c(OC)c4)cc(C(=O)O)c23)cc1 returned TEAD-YAP inh inactive, GPR151 ag inactive, FBW7 act inactive, MITF primary 70, MITF inh conf inactive and AS interf ctr inactive.
Screening CC1CCN(C(=O)Oc2ccccc2)CC1 returned TEAD-YAP inh inactive, GPR151 ag inactive, FBW7 act inactive and MITF primary inactive.
CCN(CC)C(=O)C1CCCN(Cc2cccc(OC)c2)C1 (configuration not stated) was read as TEAD-YAP inh inactive, GPR151 ag inactive, FBW7 act inactive, MITF primary 56, MITF inh conf inactive and AS interf ctr inactive.
For Nc1nc(CSc2nnc(-c3cccc(F)c3)n2-c2ccccc2)nc(N2CCOCC2)n1 the results were TEAD-YAP inh inactive, GPR151 ag inactive, FBW7 act inactive, MITF primary 51, MITF inh conf inactive and AS interf ctr inactive.
O=C(CN1CCCCC1)Nc1c2c(nc3c1CCC3)CCCC2 was read as TEAD-YAP inh inactive, GPR151 ag inactive, FBW7 act inactive, MITF primary 71, MITF inh conf inactive and AS interf ctr inactive.
Screening CCOC(=O)CSC1=C(C#N)C(c2ccc(Cl)cc2)CC(=O)N1 (configuration not stated) returned TEAD-YAP inh inactive, GPR151 ag inactive, FBW7 act inactive and MITF primary inactive.
Screening COc1ccc(NC(=O)O/N=C/c2cc(OC)ccc2OC)cc1 returned TEAD-YAP inh inactive, GPR151 ag inactive, FBW7 act inactive and MITF primary inactive.
For Cn1c(CN2CCN(Cc3ccccc3)CC2)nc(=O)c2ccccc21 the results were TEAD-YAP inh inactive, GPR151 ag inactive, FBW7 act inactive, MITF primary 71, MITF inh conf inactive and AS interf ctr inactive.
For COc1ccccc1C(NC(=O)c1cccnc1)c1cc(Cl)c2cccnc2c1O (configuration not stated) the results were TEAD-YAP inh inactive, GPR151 ag inactive, FBW7 act inactive and MITF primary inactive.
`CC(=O)c1ccc(NC(=O)CSc2nnc(C3CC3)n2C)cc1` gave TEAD-YAP inh inactive, GPR151 ag inactive, FBW7 act inactive and MITF primary inactive.
Screening COc1ccc(C(=O)N2c3ccccc3N=C(c3ccc(C)cc3)CC2c2ccccc2)cc1 (configuration not stated) returned TEAD-YAP inh inactive, GPR151 ag inactive, FBW7 act inactive and MITF primary inactive.
For CCOc1ccc(CN2CCC(C(=O)NCc3ccco3)CC2)cc1 the results were TEAD-YAP inh inactive, GPR151 ag inactive, FBW7 act inactive, MITF primary 83, MITF inh conf inactive and AS interf ctr inactive.
Screening Fc1ccc(CN2CCN(C3CCCCC3)CC2)cc1 returned TEAD-YAP inh inactive, GPR151 ag inactive, FBW7 act inactive and MITF primary inactive.
For CCc1cccc(OCC(O)CNCc2cccnc2)c1 (configuration not stated) the results were TEAD-YAP inh inactive, GPR151 ag inactive, FBW7 act inactive, MITF primary 76, MITF inh conf inactive and AS interf ctr inactive.
`Clc1cc(Br)ccc1OCCN1CCNCC1` gave TEAD-YAP inh inactive, GPR151 ag inactive, FBW7 act inactive, MITF primary 57, MITF inh conf inactive and AS interf ctr inactive.
Screening CCCCN1COc2c(cc(Cl)c3cccnc23)C1 returned TEAD-YAP inh 41, GPR151 ag inactive, FBW7 act inactive, MITF primary 78, MITF inh conf 73 and AS interf ctr 100.
`Cc1c(C(=O)NC(C)C)oc2ccc3c(c12)C(=O)CC(C)(C)O3` gave TEAD-YAP inh inactive, GPR151 ag inactive, FBW7 act inactive and MITF primary inactive.
Screening COc1ccc2nc(NCCNC(=O)c3cc(OC)c(OC)c(OC)c3)c(C#N)cc2c1 returned TEAD-YAP inh inactive, GPR151 ag inactive, FBW7 act inactive and MITF primary inactive.
Screening Cc1ccc(C(c2ccc(C)o2)c2ccccc2N)o1 returned TEAD-YAP inh inactive, GPR151 ag inactive, FBW7 act inactive, MITF primary 67, MITF inh conf inactive and AS interf ctr inactive.
`O=c1oc2ccc3ccccc3c2cc1-c1nc(-c2ccc([N+](=O)[O-])cc2)n[nH]1` gave TEAD-YAP inh inactive, GPR151 ag inactive, FBW7 act inactive, MITF primary 72, MITF inh conf inactive and AS interf ctr inactive.
For Cc1cccc(NCc2cccc([N+](=O)[O-])c2)c1 the results were TEAD-YAP inh inactive, GPR151 ag inactive, FBW7 act inactive, MITF primary 69, MITF inh conf inactive and AS interf ctr inactive.
For CC(C(=O)Nc1ccccc1-c1ccccc1)N1CCN(C)CC1 (configuration not stated) the results were TEAD-YAP inh inactive, GPR151 ag inactive, FBW7 act inactive, MITF primary 68, MITF inh conf inactive and AS interf ctr inactive.
For CC(C)(C)c1csc(CN2CCN(CC(=O)N3CCOCC3)CC2)n1 the results were TEAD-YAP inh inactive, GPR151 ag inactive, FBW7 act inactive, MITF primary 53.8, MITF inh conf inactive and AS interf ctr inactive.
For O=C(CSc1nc2ccsc2c(=O)n1-c1ccccc1)Nc1ccccc1Cl the results were TEAD-YAP inh inactive, GPR151 ag inactive, FBW7 act inactive and MITF primary inactive.
For CCOc1cc(CN2CCN(C3CC4CCC3C4)CC2)ccc1OC (configuration not stated) the results were TEAD-YAP inh inactive, GPR151 ag inactive, FBW7 act inactive, MITF primary 69, MITF inh conf inactive and AS interf ctr inactive.
For O=C(O)CCCN(Cc1ccc(Cl)cc1)S(=O)(=O)c1ccc(Br)cc1 the results were TEAD-YAP inh inactive, GPR151 ag inactive, FBW7 act inactive and MITF primary inactive.
